The structures appear in SMILES notation. Results filed as inconclusive are left out. Active and inactive are the calls of the source. Unless noted, calls come from the whole dose curve; as a rule, active = well fitted curve in either direction with a large enough effect (not every such curve was filed as active); inconclusive = small, poorly fitted or top-dose-only effect, or another doubt; inactive = flat fitted curve, though single readings scatter.

Assay [1] concerns the target Lysosomal acid glucosylceramidase (Homo sapiens) (UniProt P04062). As to the kind of experiment: Glucocerebrosidase-p2 (AID 348; in the data active = potency below about 10 µM; note: potency is the fitted concentration of half-maximal effect). To be noted: purified GBA, blue fluorogenic substrate, 40 min. The essentials:
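Normal human glucocerebrosidase (0.2 nM) with blue fluorogenic substrate (80 uM final) in citrate/phosphate pH 5.9 with 10mM sodium taurocholate, 0.01% tween-20; 40 min RT, NaOH/glycine stop; fluorescence Ex 365/Em 440; AC50 from a titration from 0.6 nM upwards.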

Assay [2] is described as follows: AP1 Signaling Pathway (AID 357).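 Note: ME-180 reporter cells stimulated with EGF at its EC50 level; % is set by controls: 0 for no effect and ±100 for the full control effect.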 To be noted: ME-180 AP-1-bla reporter, EGF-induced, beta-lactamase ratio, 5 h; at 7.69 µM (top of the series) unless noted. The essentials:
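Read-out was the 460nm/530nm emission ratio (excitation 405nm) after CCF4 loading for 2.5 hours at room temperature. Cells carried an AP-1-driven beta-lactamase reporter, were stimulated with EC50 EGF plus compound for 5 hours, and AC50 values came from titrations.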

Assay [3] deals with Cytochrome P450 1A2 (Homo sapiens) (UniProt P05177). As to the kind of experiment: p450-cyp1a2 (AID 410; calls by dose curve; note: potency is the fitted concentration of half-maximal effect). To be noted: recombinant CYP1A2, luciferin-ME demethylation, luminescence; series mostly up to 57 µM. The essentials:
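Luminescent demethylation readout: Luciferin-ME (100uM, equal to Km) turned over by 20nM CYP1A2 for 60 min at room temperature after NADPH regeneration addition, following 10 min compound preincubation. Normalization used 57 uM furafylline as full inhibition.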

Assay [4] is described as follows: NFAT Signaling Pathway (AID 444).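 Note: carbachol stimulus at about its EC50 of 1 µM final; % is set by controls: 0 for no effect and ±100 for the full control effect.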 To be noted: Jurkat NFAT-bla M1, carbachol, beta-lactamase ratio, 5 h; at 7.69 µM (top of the series) unless noted. The essentials:
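Jurkat cells carrying an NFAT-driven β-lactamase reporter and co-transfected muscarinic M1 receptor were treated with compound plus carbachol (1 uM final, an EC50 level) for 5 h at 37 °C. CCF4 loading followed for 1 h at RT; 460/530 nm ratio gave %activity.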

The nature of assay [5]: Stat Signaling Pathway (AID 446).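 Note: ME-180 cervical cancer cells given 40 pM IL-6 alongside compound; SIE-controlled beta-lactamase reporter measured as 460/530 nm FRET emission ratio; % is set by controls: 0 for no effect and ±100 for the full control effect.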 To be noted: ME-180 SIE beta-lactamase reporter, IL-6 stimulated, 5 h; at 7.69 µM (top of the series) unless noted. The essentials: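 FRET read-out (405 nm excitation, 460/530 nm emission) of a beta-lactamase reporter under a STAT-inducible element in ME-180 cervical carcinoma cells. Cells with compound receive 40 pM IL-6 for 5 h. Values are normalised to AC90 stimulation and AC90 JAK-inhibitor controls.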

In assay [6] the target is Glucocorticoid receptor (Homo sapiens) (UniProt P04150). As to the kind of experiment: GR-EFC Redistribution (AID 451; calls by dose curve; note: potency is the fitted concentration of half-maximal effect). The note with it: CHO-K1 GR-EFC translocation, beta-gal luminescence, 2 h. The method, boiled down: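 CHO-K1 cells stably expressing nuclear-localized β-gal enzyme acceptor and GR fused C-terminally to the enzyme donor fragment; ligand-driven nuclear translocation restores β-gal by complementation. Compounds titrated up to 46 uM final, 2 h at 37 °C; luminescence read.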

Assay [7] concerns the target Mitogen-activated protein kinase 10 (Mus musculus) (UniProt Q61831). Put plainly: JNK3 AlphaScreen Assay (AID 530).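 Note: kinase came from lysate of stimulated human HepG2 cells; % is set by controls: 0 for no effect and ±100 for the full control effect.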 The note with it: JNK3 lysate, c-Jun phosphorylation; series mostly up to 57.1 µM. The essentials: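 Phosphorylation of biotinylated GST-cJun(1-79) at Ser73 is measured by AlphaScreen proximity luminescence. Enzyme is JNK3 in HepG2 lysates activated with interleukin-1beta and tumor necrosis factor alpha; ATP is 10 uM final.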
In general terms: Alpha assays give light when donor and acceptor beads are brought close together.

In assay [8] the target is 3',5'-cyclic-AMP phosphodiesterase 4B (Homo sapiens) (UniProt Q07343). As to the kind of experiment: qHTS Assay for Inhibitors of PDE-IV (AID 607; active = well fitted activation curve with a large enough effect in the main read-out, with a control signal flat, not every such curve was filed as active; note: % of control where 0% means no effect). To be noted: HEK293 ACTOne CNG channel cells, membrane potential fluorescence; series mostly up to 22.9 µM. The method, boiled down: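 Cell-based read-out of cAMP via a modified cyclic nucleotide-gated channel and membrane potential dye (535/590 nm) in HEK293 cells expressing PDE4 endogenously. Compounds tested up to 22.9 uM final; 100 uM RO 20-1724 reference.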
Background: Quantitative high-throughput screening tests each substance at several concentrations.

Assay [9] deals with Cytochrome P450 3A4 (Homo sapiens) (UniProt P08684). Put plainly: qHTS Assay for Activators of Cytochrome P450 3A4 (AID 885; active = well fitted curve in the direction sought with a large enough effect; an effect the other way counts as inactive or inconclusive; note: nearly all actives have a fitted effect of over 65% in size). To be noted: recombinant CYP3A4, Luciferin-PPXE luminescence, 60 min; series mostly up to 57.1 µM. The essentials:
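Luminescent readout of luciferin formed from 25 uM Luciferin-PPXE (KM level) by 20 nM CYP3A4 in 200 mM KPO4, with 60 min NADPH-driven reaction at room temperature after 10 min compound exposure. Ketoconazole (57 uM) defined 100% inhibition.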

Assay [10] deals with Cytochrome P450 2C19 (Homo sapiens) (UniProt P33261). Put plainly: qHTS Assay for Inhibitors and Substrates of Cytochrome P450 2C19 (AID 899; active = well fitted curve in the direction sought with a large enough effect; an effect the other way counts as inactive or inconclusive; note: nearly all actives have a fitted effect of over 60% in size; note: potency is the fitted concentration of half-maximal effect). To be noted: recombinant CYP2C19, luciferin-H EGE luminescence; series mostly up to 57.1 µM. The method, boiled down:
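NADPH-dependent conversion of Luciferin-H EGE (10uM, at KM) by 5nM enzyme in 50mM KPO4, 60 min at 37C following 10 min compound preincubation. Stopped with luciferin detection buffer; luminescence read after 20 min.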

Assay [11] can be described thus: qHTS Assay for Lipid Storage Modulators (AID 1519; calls by dose curve). To be noted: Drosophila S3 cells, BODIPY lipid droplet/cell ratio, laser cytometry, cells loaded with oleic acid; for activity change, negative = inhibition: at 57.5 µM (top of the series). The method, boiled down:
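Cells seeded at 5,000 per well were treated with compounds over a concentration series and loaded with oleic acid (400 uM, as added). Lipid droplet fluorescence (488 nm excitation, 500-530 nm channel) was read by laser-scanning cytometry and normalized to 20 uM Triacsin C.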

The target of assay [12] is Cytochrome P450 3A4 (Homo sapiens) (UniProt P08684). Put plainly: qHTS Assay for Inhibitors and Substrates of Cytochrome P450 3A4 (AID 884; active = well fitted curve in the direction sought with a large enough effect; an effect the other way counts as inactive or inconclusive; note: potency is the fitted concentration of half-maximal effect; nearly all actives have a fitted effect of over 50% in size). To be noted: recombinant CYP3A4, Luciferin-PPXE luminescence; series mostly up to 57.1 µM. The method, boiled down:
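Luminescent readout of luciferin produced by CYP3A4 (20 nM) dealkylation of Luciferin-PPXE, 25 uM (its KM). NADPH-driven reaction ran 60 min at RT after 10 min compound preincubation; data scaled to 57 uM ketoconazole as 100% inhibition.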

The target in assay [13] is Glucocorticoid receptor (Homo sapiens) (UniProt P04150). As to the kind of experiment: GR-GFP Redistribution (AID 450;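 active = compounds whose dose series gives a full or clear partial fitted curve of increased nuclear translocation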; note: potency is the fitted concentration of half-maximal effect). To be noted: U2OS GR-GFP nuclear translocation, laser cytometry, 2 h.
Assay [14] is described as follows: Confirmation and Secondary Assay for Modulators of Hemoglobin Beta Chain Splicing at IVS2 654 locus (AID 910; active = well fitted curve in the direction sought with a large enough effect; an effect the other way counts as inactive or inconclusive;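 note: per-well total GFP intensity by laser scanning cytometry after 2-day treatment; % of control where 0% means no effect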). The note with it: HeLa EGFP-654 splicing reporter, GFP fluorescence, 48 h; series mostly up to 38.3 µM. The essentials: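 HeLa cells stably carrying EGFP interrupted by mutant beta-globin IVS2-654 intron (CMV-driven) were treated with compound for 2 days at 37C; corrected splicing was scored as total peak GFP intensity per well (488 nm excitation, 500-520 nm emission).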

Assay [15] can be described thus: Confirmation and Secondary Assay for Modulators of Hemoglobin Beta Chain Splicing at IVS2 705 locus (AID 930; active = well fitted curve in the direction sought with a large enough effect; an effect the other way counts as inactive or inconclusive; note: % of control where 0% means no effect). To be noted: HeLa EGFP-705 splicing reporter, GFP fluorescence, 48 h; series mostly up to 38.3 µM. The method, boiled down: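 Fluorescence gain (488 nm laser, 500-520 nm PMT) reflects restored correct splicing of a mutant IVS2-705 intron inside EGFP in stably transfected HeLa cells after 2-day compound treatment.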

For assay [16], the target named is Ubiquitin carboxyl-terminal hydrolase 1 (Homo sapiens) (UniProt O94782). Put plainly: Inhibitors of USP1/UAF1: Pilot qHTS (AID 504865; active = well fitted curve in the direction sought with a large enough effect; an effect the other way counts as inactive or inconclusive;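 note: rhodamine fluorescence freed from ubiquitin-rhodamine substrate followed over time; top concentration of the series differs between compounds; % is set by controls: 0 for no effect and ±100 for the full control effect; nearly all actives have a fitted effect of over 35% in size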). The note with it: purified USP1/UAF1, Ub-rhodamine cleavage fluorescence; series mostly up to 54.9 µM. The method, boiled down:
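1nM USP1/UAF1 + cpd, 15 min RT; start w/ Ub-Rho 150nM final; kinetic FL 480/540 nm, 6 reads q60 s. Buffer 50mM HEPES pH 7.8, 0.5mM EDTA, 1mM TCEP, 0.01% Tween-20, 0.1 mg/ml BSA.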

Assay [17] can be described thus: qHTS Assay for Identification of Small Molecule Agonists for Hypoxia Response Element Signaling Pathway (AID 914; active = well fitted activation curve with a large enough effect in the signal ratio, with a control signal flat, not every such curve was filed as active; the % refers to the signal ratio; note: % of control where 0% means no effect). The note with it: ME-180 (cervical carcinoma) HRE-bla reporter, beta-lactamase ratio, CoCl2, 17 h; activation: stronger effect = higher value. The method, boiled down: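 A beta-lactamase reporter under hypoxia response element control in ME-180 cells served as the system. Compound titrations plus EC50 CoCl2 ran 17 h at 37 degrees Celsius; AC50 values were fitted from %Activity.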

Where [18] appears, read: measured here: cell count channel max response.
Where [19] appears, read: measured here: lipid channel max response.

Glucocorticoid receptor (Homo sapiens), sequence (P04150 whole entry, looked up, the tested form may be a part): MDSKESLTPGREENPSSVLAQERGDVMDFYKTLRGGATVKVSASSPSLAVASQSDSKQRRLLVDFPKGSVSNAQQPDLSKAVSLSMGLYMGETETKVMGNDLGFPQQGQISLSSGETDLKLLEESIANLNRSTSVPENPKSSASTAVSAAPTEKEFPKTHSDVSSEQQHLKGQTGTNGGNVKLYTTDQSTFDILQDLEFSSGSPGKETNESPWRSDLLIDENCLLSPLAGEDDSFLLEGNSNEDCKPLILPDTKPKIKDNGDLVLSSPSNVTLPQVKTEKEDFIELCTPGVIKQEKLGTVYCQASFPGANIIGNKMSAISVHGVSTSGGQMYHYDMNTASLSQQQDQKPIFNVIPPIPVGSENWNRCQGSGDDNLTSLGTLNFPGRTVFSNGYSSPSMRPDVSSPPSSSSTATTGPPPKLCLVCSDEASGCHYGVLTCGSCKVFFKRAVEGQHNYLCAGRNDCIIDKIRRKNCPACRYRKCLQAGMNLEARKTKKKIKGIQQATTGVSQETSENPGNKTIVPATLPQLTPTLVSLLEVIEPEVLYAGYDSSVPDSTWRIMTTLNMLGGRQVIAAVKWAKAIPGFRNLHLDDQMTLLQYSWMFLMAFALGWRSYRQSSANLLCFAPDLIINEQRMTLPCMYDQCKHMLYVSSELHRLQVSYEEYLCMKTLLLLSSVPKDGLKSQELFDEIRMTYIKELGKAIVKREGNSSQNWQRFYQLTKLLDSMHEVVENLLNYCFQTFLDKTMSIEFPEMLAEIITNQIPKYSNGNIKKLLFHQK
3',5'-cyclic-AMP phosphodiesterase 4B (Homo sapiens), sequence (Q07343 whole entry, looked up): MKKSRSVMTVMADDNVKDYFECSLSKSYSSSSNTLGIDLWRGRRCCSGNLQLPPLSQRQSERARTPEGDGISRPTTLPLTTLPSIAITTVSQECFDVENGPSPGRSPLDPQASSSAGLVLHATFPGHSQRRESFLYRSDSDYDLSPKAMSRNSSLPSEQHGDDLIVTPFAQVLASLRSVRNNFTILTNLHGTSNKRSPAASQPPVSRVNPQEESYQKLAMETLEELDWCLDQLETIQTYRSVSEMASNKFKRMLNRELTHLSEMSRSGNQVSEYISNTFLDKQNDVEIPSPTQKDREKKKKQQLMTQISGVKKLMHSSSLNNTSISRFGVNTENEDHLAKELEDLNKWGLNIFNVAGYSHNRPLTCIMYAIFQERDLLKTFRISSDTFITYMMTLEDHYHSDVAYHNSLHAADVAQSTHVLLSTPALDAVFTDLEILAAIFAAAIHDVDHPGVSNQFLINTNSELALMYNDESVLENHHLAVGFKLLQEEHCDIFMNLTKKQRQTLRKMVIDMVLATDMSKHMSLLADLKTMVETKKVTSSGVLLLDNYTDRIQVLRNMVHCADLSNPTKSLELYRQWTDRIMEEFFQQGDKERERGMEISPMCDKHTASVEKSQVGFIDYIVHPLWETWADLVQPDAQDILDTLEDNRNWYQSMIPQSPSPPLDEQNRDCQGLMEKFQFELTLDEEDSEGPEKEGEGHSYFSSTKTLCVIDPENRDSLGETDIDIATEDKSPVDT
Lysosomal acid glucosylceramidase (Homo sapiens), sequence (P04062 whole entry, looked up): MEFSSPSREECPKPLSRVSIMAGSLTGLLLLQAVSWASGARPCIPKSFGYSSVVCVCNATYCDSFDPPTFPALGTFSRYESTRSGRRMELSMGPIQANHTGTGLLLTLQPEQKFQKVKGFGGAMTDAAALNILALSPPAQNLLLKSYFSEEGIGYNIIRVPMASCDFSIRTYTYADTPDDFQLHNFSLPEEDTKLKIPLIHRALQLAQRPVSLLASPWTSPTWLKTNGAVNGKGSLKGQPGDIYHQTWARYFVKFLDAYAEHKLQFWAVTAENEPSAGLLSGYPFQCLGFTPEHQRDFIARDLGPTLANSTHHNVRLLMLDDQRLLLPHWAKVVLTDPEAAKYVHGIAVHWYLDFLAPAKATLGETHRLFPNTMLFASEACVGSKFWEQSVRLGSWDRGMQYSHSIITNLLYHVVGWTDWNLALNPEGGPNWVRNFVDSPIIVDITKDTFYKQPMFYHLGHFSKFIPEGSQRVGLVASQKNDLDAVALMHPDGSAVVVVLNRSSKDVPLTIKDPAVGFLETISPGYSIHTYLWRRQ
Cytochrome P450 3A4 (Homo sapiens), sequence (P08684 whole entry, looked up): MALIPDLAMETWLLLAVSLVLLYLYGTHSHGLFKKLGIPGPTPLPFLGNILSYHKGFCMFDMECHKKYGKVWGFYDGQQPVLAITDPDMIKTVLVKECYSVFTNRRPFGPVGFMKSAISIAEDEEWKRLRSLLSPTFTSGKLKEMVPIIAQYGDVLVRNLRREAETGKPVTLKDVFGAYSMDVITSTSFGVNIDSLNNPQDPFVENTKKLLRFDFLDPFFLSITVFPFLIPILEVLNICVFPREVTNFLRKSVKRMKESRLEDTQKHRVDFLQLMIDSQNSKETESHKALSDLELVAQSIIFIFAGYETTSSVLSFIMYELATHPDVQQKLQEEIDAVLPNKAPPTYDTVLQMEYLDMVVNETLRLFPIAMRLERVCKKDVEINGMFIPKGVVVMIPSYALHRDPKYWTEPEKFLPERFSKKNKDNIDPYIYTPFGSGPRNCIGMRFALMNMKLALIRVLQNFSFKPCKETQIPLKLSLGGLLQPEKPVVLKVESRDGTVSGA
Cytochrome P450 1A2 (Homo sapiens), sequence (P05177 whole entry, looked up): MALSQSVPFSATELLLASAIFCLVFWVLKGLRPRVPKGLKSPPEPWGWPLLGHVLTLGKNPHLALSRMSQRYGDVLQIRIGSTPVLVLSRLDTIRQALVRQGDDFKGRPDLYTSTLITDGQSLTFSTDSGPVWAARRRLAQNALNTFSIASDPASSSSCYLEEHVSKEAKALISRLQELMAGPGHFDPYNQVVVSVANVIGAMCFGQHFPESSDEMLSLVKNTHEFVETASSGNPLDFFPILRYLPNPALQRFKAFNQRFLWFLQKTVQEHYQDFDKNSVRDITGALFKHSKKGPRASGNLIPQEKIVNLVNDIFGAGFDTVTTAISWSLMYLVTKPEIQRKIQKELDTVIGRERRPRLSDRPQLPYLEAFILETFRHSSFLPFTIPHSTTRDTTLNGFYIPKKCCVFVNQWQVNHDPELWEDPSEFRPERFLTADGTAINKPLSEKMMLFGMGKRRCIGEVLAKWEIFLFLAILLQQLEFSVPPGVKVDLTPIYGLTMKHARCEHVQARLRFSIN
Cytochrome P450 2C19 (Homo sapiens), sequence (P33261 whole entry, looked up): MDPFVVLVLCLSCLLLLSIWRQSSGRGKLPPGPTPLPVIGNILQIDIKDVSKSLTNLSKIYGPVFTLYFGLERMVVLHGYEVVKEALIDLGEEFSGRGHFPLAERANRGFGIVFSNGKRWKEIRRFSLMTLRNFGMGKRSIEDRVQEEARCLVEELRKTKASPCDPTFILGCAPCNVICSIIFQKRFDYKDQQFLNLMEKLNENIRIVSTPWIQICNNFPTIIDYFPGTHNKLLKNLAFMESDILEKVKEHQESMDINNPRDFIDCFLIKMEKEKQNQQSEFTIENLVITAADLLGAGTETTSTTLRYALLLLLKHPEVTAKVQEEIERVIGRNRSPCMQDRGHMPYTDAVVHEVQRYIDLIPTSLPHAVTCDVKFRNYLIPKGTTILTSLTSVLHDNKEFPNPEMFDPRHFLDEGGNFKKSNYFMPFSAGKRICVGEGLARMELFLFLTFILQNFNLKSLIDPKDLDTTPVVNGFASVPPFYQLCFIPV
Ubiquitin carboxyl-terminal hydrolase 1 (Homo sapiens), sequence (O94782 whole entry, looked up): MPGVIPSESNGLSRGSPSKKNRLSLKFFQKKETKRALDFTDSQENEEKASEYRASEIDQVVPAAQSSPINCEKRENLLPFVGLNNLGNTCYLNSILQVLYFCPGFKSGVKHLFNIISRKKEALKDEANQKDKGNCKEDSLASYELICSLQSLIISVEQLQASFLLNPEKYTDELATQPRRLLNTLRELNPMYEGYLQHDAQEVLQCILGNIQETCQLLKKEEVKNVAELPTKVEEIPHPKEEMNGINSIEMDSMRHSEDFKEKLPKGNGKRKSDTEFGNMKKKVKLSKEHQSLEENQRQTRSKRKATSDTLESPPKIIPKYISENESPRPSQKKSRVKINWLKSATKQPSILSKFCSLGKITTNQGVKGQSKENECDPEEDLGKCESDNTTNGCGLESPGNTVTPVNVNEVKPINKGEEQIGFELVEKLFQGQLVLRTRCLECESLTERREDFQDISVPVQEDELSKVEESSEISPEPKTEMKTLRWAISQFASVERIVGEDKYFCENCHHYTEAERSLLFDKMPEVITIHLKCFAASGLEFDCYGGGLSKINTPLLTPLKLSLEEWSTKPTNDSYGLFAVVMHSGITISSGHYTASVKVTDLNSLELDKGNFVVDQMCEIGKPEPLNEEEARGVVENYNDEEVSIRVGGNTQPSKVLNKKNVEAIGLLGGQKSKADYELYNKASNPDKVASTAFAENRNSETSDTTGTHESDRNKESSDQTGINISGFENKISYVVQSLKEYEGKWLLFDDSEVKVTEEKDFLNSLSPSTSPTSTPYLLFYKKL

Turning to `Cc1noc(C)c1C(=O)N1CCC[C@@]2(CCN(Cc3cc(C(F)(F)F)cc(C(F)(F)F)c3)C2)C1`, the Potency is > 11.4 µM (inactive) in assay [1] and > 46 µM (inactive) in [6]. Besides, the figures for the activity change, negative = inhibition in assay [2], in [4] and in assay [11] were 1.15% (inactive), 14.8% (inactive) and 4.37% (inactive), respectively. For the same molecule, the Potency entry in [3], in assay [7], in assay [8], in assay [9] and in assay [10] was “inactive” throughout. In addition, in assay [5], the activity, negative = inhibition was 1.36% (inactive). The max response came to 12.5% in [11] (setting [18]) and 19.6% in assay [11] (setting [19]).
As to `O=C(c1cnccn1)N1CCC2(CCCN(c3cccc(-c4ccccc4)c3)C2)CC1`, the Potency is > 11.4 µM (inactive) in assay [1], 20 µM (active) in assay [3], > 46 µM (inactive) in assay [6] and 2 µM (active) in [12]. The figures for the activity change, negative = inhibition in assay [2], in [4] and in assay [11] were -16.1% (inactive), 5.03% (inactive) and -1.76% (inactive), respectively. The activity, negative = inhibition in [5] was -8.34% (inactive). Further, the Potency result in [7] and in [9] was “inactive” in each case. The max response turned out to be 20.5% in assay [11] (setting [18]) and 18.4% in assay [11] (setting [19]).
Regarding `CN1CCN(c2ncc3ncc(=O)n(Cc4cccs4)c3n2)CC1`, the Potency in [1] was > 11.4 µM (inactive); in assay [3] it was 3.98 µM (active); in assay [13] it was > 9.22 µM (inactive); in assay [6], > 46 µM (inactive). For the same molecule, the activity change, negative = inhibition in assay [2] is -18.1% (inactive); in [11] it was 4.27% (inactive). Also, in assay [5], the activity, negative = inhibition was -10.9% (inactive). Further, the Potency entry in [7], in assay [8] and in assay [9] was “inactive” each time. For the same molecule, the results for the max response in [11] (setting [18]) and in assay [11] (setting [19]) were 26.8% and 33.1%, respectively.
As for `COc1ccc2[nH]cc(CCNc3cc(-c4ccoc4)ncn3)c2c1`, the Potency in [1] is > 11.4 µM (inactive); in assay [3], 0.631 µM (active); in assay [13], > 46 µM (inactive); in assay [6], > 46 µM (inactive); in assay [10] it was 5.01 µM (active). Further, the activity change, negative = inhibition in [2] was -5.94% (inactive); in [4], 2.58% (inactive); in [11] it was 11% (inactive). For the same molecule, the Potency result in [7], in assay [8], in assay [9], in assay [14] and in assay [16] was “inactive” in each case. Also, the call in assay [15] was inactive. Moreover, the figures for the max response in assay [11] (setting [18]) and in assay [11] (setting [19]) were 6.67% and 17.6%, respectively.
For `COc1ccccc1CN1CC[C@@]2(CCCN(S(=O)(=O)c3ccccc3)C2)C1`, the Potency was > 11.4 µM (inactive) in [1], 25.1 µM (active) in [3] and > 46 µM (inactive) in [6]. The results for the activity change, negative = inhibition in assay [2] and in assay [11] were 7.37% (inactive) and 6.22% (inactive), respectively. In addition, the Potency entry in assay [7], in assay [8] and in assay [9] was “inactive” in each case. Moreover, the values for the max response in assay [11] (setting [18]) and in [11] (setting [19]) were 0.611% and 10.2%, respectively.
For the molecule `COc1ccc(Oc2ncc3nc(CCc4ccccc4)c(=O)n(C)c3n2)cc1`, the Potency is > 11.4 µM (inactive) in assay [1], > 9.22 µM (inactive) in assay [13] and > 46 µM (inactive) in assay [6]. The figures for the activity change, negative = inhibition in assay [2], in [4] and in assay [11] were -17.4% (inactive), 2.43% (inactive) and -3.44% (inactive), respectively. Besides, the activity, negative = inhibition in [5] is -11.3% (inactive). The Potency entry in assay [7] and in assay [9] was “inactive” in each case. For the same molecule, the max response is 9.28% in assay [11] (setting [18]) and 8.21% in assay [11] (setting [19]).
With `O=C(c1cc(C(F)(F)F)cc(C(F)(F)F)c1)N1CCC2(CCCN(c3ccncc3)C2)CC1`, the Potency was > 11.4 µM (inactive) in assay [1] and > 46 µM (inactive) in assay [6]. The activity, negative = inhibition in assay [5] was 16.9% (inactive). For the same molecule, the Potency entry in assay [7] and in [8] was “inactive” in each case. For the same molecule, the activity change, negative = inhibition in [11] is 5.04% (inactive). The max response in assay [11] (setting [18]) is 8.86%; in assay [11] (setting [19]), 16%.
For the molecule `O=C(c1cnccn1)N1CCC2(CCN(Cc3ccncc3)CC2)CC1`, the Potency in assay [1] is > 11.4 µM (inactive); in [6] it was > 46 µM (inactive). For the same molecule, the activity change, negative = inhibition in assay [2] was -11.5% (inactive); in assay [4], -19.7% (inactive); in assay [11], 3.75% (inactive). Further, the activity, negative = inhibition in assay [5] is -8.42% (inactive). Moreover, the Potency entry in [7] and in [8] was “inactive” each time. In addition, the activation in assay [17] is 2.3% (inactive). For the same molecule, the max response in assay [11] (setting [18]) is 2.59%; in [11] (setting [19]), 8.61%.

These data come from PubChem BioAssay (NCATS).
